MazF activator: activators of E. coli MazEF toxin-antitoxin RNase, primary screen, biochemical, fluorescence, uHTS. Endoribonuclease toxin MazF (Escherichia coli (strain K12)), P0AE70. activation, % at 20 µM. FAM/BHQ RNA-DNA oligo cleavage fluorescence, 5 h. actives 0.32% (n = 350,000). AID 504720, 2011; in the data active means activation above about 50%
Target sequence (P0AE70 whole entry, looked up): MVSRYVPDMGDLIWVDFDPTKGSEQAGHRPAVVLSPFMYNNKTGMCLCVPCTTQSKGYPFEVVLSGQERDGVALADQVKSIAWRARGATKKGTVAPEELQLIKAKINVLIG
PfHsp40 rescue: rescue of yeast from PfHsp40 toxicity, primary screen, S. cerevisiae, ATP luminescence. S. cerevisiae expressing PfHsp40, growth rescue. actives 0.68% (n = 340,000). growth rescue, % at 12.5 µM. AID 504582, 2011; in the data active means growth rescue above about 28%, passing the limit was not always enough; inconclusive means no clear call, values can overlap the other calls;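 further: yeast W303a lacking pdr1 and pdr3 grown in galactose medium; growth measured after three days at 30 °C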
Anthrax LF prot: Bacillus anthracis LF protease inhibitors, primary screen, biochemical, multiplex microsphere, MLPCN library. Lethal factor (Bacillus anthracis), P15917. multiplex microsphere protease cleavage assay. inhibition, % at 10 µM. actives 0.12% (n = 360,000). AID 588501, 2011; further: plate controls were buffer without enzyme for full effect and enzyme alone for no effect
BoNT F protease: BoNT/F light chain protease inhibitors, primary screen, biochemical, flow cytometry, MLPCN library. Botulinum neurotoxin type F light chain protease (Clostridium botulinum). Multiplex microsphere protease cleavage assay. inhibition, % at 10 µM. actives 0.22% (n = 360,000). AID 588497, 2011; in the data active means inhibition above about 35%, passing the limit was not always enough; inconclusive means no clear call, values can overlap the other calls; further: plate controls were buffer without enzyme for full effect and enzyme alone for no effect
Autofluor counter: flagged as autofluorescent in microsphere protease counterscreen; compound autofluorescence counterscreen, microsphere flow cytometry; hits give high values; fluorescence intensity (concentration not given with the values); actives 3.1% (n = 360,000); in the data active means fluorescence intensity above about 16000; inconclusive means no clear call, values can overlap the other calls
BoNT A protease: BoNT/A light chain protease inhibitors, primary screen, biochemical, flow cytometry, MLPCN library; multiplex microsphere protease substrate cleavage; inhibition, % at 10 µM; actives 0.17% (n = 360,000); AID 588499, 2011; further: plate controls were buffer without enzyme for full effect and enzyme alone for no effect
Numbers without * were called inactive. Only some compounds are listed: those with a hit (about 4.3% of all), similar ones and a draw of the others. Unless noted, no stated cut-off is given here; in the data, active means inhibition above about 30%; inconclusive means no clear call, values can overlap the other calls; inactive means below that.

`COc1ccc(CC(=O)Nc2ccc(S(=O)(=O)Nc3nc(C)cc(C)n3)cc2)cc1` gave MazF activator -7, PfHsp40 rescue 1, Anthrax LF prot -5, BoNT F protease 3, Autofluor counter 19652* and BoNT A protease 2.
Screening Cc1ccc(S(=O)(=O)N[C@@H](CC(C)C)C(=O)NCc2ccco2)cc1 returned MazF activator 2, PfHsp40 rescue -2, Anthrax LF prot 0, BoNT F protease -1, Autofluor counter 23101* and BoNT A protease inconclusive.
Cc1noc(C)c1CSCC(=O)Nc1ccc(S(=O)(=O)C(F)F)cc1 was read as MazF activator 11, PfHsp40 rescue -1, Anthrax LF prot 1, BoNT F protease 6, Autofluor counter 4781 and BoNT A protease 2.
Screening Cc1csc(SCC(=O)Nc2c(C)n(C)n(-c3ccccc3)c2=O)n1 returned MazF activator 0, PfHsp40 rescue 1, Anthrax LF prot -2, BoNT F protease -6, Autofluor counter 2782 and BoNT A protease -1.
`Cc1cccc(N2CCN(S(=O)(=O)c3c(C)[nH]c(C)c3C(=O)N3CCCC3)CC2C)c1` (stereo not drawn) gave MazF activator 10, PfHsp40 rescue 0, Anthrax LF prot 0, BoNT F protease -6, Autofluor counter 5614 and BoNT A protease -1.
`CC(C)(C)c1ccc(OCC(=O)NC2CCS(=O)(=O)C2)cc1` (stereo not drawn) gave MazF activator 2, PfHsp40 rescue 0, Anthrax LF prot 2, BoNT F protease 5, Autofluor counter 19473* and BoNT A protease inconclusive.
Screening O=C(N/N=C/c1ccccc1O)c1cccc2ccccc12 returned MazF activator 2 and PfHsp40 rescue 32*.
For CCOC(=O)/C=C1\SCC(=O)N1CC(=O)Nc1ccc(OC)c(OC)c1 the results were MazF activator 8, PfHsp40 rescue -1, Anthrax LF prot 1, BoNT F protease -3, Autofluor counter 3678 and BoNT A protease -1.
`O=[N+]([O-])c1ccc(NC2CCCC2)c2ccncc12` gave MazF activator 62*, PfHsp40 rescue 1, Anthrax LF prot -6, BoNT F protease -16, Autofluor counter 3801 and BoNT A protease 4.
O=C(c1cccc(F)c1)N1CCN(c2cc(N3CCCCC3)c(F)cc2[N+](=O)[O-])CC1 was read as MazF activator 2, PfHsp40 rescue 3, Anthrax LF prot 1, BoNT F protease 1, Autofluor counter 20200* and BoNT A protease 3.
Screening CCOc1ccc2[nH]c(=O)c(C(c3nnnn3C3CCCCC3)N3CCN(CC)CC3)cc2c1 (stereo not drawn) returned MazF activator 6, PfHsp40 rescue 0, Anthrax LF prot 2, BoNT F protease -2, Autofluor counter 21002* and BoNT A protease inconclusive.
Screening Nc1ccc(Br)cc1 returned MazF activator -14 and PfHsp40 rescue -1.
Cc1cc(C(=O)OCC(=O)NCc2ccccc2)c2ccccc2n1 was read as MazF activator 1, PfHsp40 rescue 1, Anthrax LF prot -2, BoNT F protease 4, Autofluor counter 5922 and BoNT A protease 4.
`O=C(Nc1nnc([C@@H]2C[C@H](O)[C@@H](CO)O2)s1)NC1CCCCC1` gave Anthrax LF prot -5, BoNT F protease -5, Autofluor counter 2906 and BoNT A protease 0.
For CCCn1nnc(NCc2ccc(OCc3cccs3)c(OC)c2)n1 the results were MazF activator 7, PfHsp40 rescue 0, Anthrax LF prot -2, BoNT F protease -2, Autofluor counter 17112* and BoNT A protease -1.
Screening CSc1ccccc1NC(=O)CN(c1cccc(C)c1)S(C)(=O)=O returned MazF activator -7, PfHsp40 rescue 0, Anthrax LF prot 1, BoNT F protease -6, Autofluor counter 23782* and BoNT A protease -4.
Cc1ccc(S(=O)(=O)NCc2ccc(C(=O)NCCN(Cc3ccccc3)C(C)C)cc2)cc1 was read as MazF activator -3, PfHsp40 rescue -1, Anthrax LF prot -1, BoNT F protease -5, Autofluor counter 3388 and BoNT A protease -1.
For CCCNc1c(N)n(-c2ccccc2)c(=O)[nH]c1=O the results were MazF activator -8, PfHsp40 rescue 0, Anthrax LF prot -4, BoNT F protease 8, Autofluor counter 21763* and BoNT A protease inconclusive.
Screening CCOC(=O)N1CCN(Cc2nc3c(c(=O)n(C)c(=O)n3C)n2CCCc2ccccc2)CC1 returned MazF activator -17, PfHsp40 rescue -1, Anthrax LF prot -3, BoNT F protease 3, Autofluor counter 20078* and BoNT A protease 2.
`Cc1cc2ccccc2c(=O)n1CC(=O)N1CCN(c2cccc(Cl)c2)CC1` gave MazF activator 11, PfHsp40 rescue -1, Anthrax LF prot -2, BoNT F protease -5, Autofluor counter 2807 and BoNT A protease 0.
O=C(c1cccc(F)c1)N1CCN(S(=O)(=O)c2ccc(C(F)(F)F)cc2)CC1 was read as MazF activator 9, PfHsp40 rescue -2, Anthrax LF prot 0, BoNT F protease 2, Autofluor counter 22916* and BoNT A protease inconclusive.
Screening Cc1cc(OCC(=O)Nc2ccncc2)ccc1[N+](=O)[O-] returned MazF activator 5, PfHsp40 rescue 0, Anthrax LF prot 0, BoNT F protease -6, Autofluor counter 3940 and BoNT A protease -1.
Screening O=C(CSc1nnc(-c2cccnc2)n1Cc1ccccc1)N1CCOCC1 returned MazF activator 8, PfHsp40 rescue 1, Anthrax LF prot 0, BoNT F protease -4, Autofluor counter 24649* and BoNT A protease inconclusive.
`COc1ccc(CN2CC(C(=O)NCCc3ccc(C)cc3)CC2=O)cc1` (stereo not drawn) gave MazF activator 4, PfHsp40 rescue 0, Anthrax LF prot -1, BoNT F protease 2, Autofluor counter 20337* and BoNT A protease 1.
For COc1ccc2c(C)cc(SCC(=O)N3CCOCC3)nc2c1 the results were MazF activator -62, PfHsp40 rescue -2, Anthrax LF prot 6, BoNT F protease 36*, Autofluor counter 6037 and BoNT A protease 2.
`COc1ccccc1N=Nc1c(O)[nH]c2ccc(Br)cc12` gave MazF activator 137*, PfHsp40 rescue -1, Anthrax LF prot 6, BoNT F protease 21, Autofluor counter 3600 and BoNT A protease 3.
`Cc1cc(C(=O)NCc2ccccc2Br)no1` gave MazF activator -2, PfHsp40 rescue -1, Anthrax LF prot -1, BoNT F protease -3, Autofluor counter 21781* and BoNT A protease inconclusive.
Screening Cc1cc(C)cc(Oc2ccc(NC(=O)C3CC=CCC3C(=O)O)cc2)c1 (stereo not drawn) returned MazF activator 4, PfHsp40 rescue 2, Anthrax LF prot -5, BoNT F protease 4, Autofluor counter 4056 and BoNT A protease 0.
